# Source: the supplement of paper PMC9254222
# Over roughly 1,100 compounds, “Renilla luciferase signal (cell health) relative to plate median” has its median near 0.97; the highest 2% begin near 1.6. Only a selection was taken, and the highest values are over-represented in it overall.
# System: HEK293T (UBE3A T485A transfected, BAR Wnt reporter)
# Assay: Renilla luciferase signal (cell health) relative to plate median (fold (linear ratio)); higher = higher Renilla signal
# Conditions: 24 h
# How it was run: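 Chemicals at 0.01–100 uM were left on transfected HEK293T cells for 24 h, after a four-hour wait following transfection. The cells held a BAR firefly luciferase Wnt reporter, TK-Renilla and an expression plasmid. Wnt activity, as the firefly/Renilla ratio from a Dual-Glo luciferase readout, and cell health, as raw Renilla, were median-centred within each plate. Results average four biological replicates.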
Compound,Renilla luciferase signal (concentration: 0.01 uM),Renilla luciferase signal (concentration: 0.1 uM),Renilla luciferase signal (concentration: 1 uM),Renilla luciferase signal (concentration: 10 uM),Renilla luciferase signal (concentration: 100 uM)
C[Si](Cn1cncn1)(c1ccc(F)cc1)c1ccc(F)cc1 [Flusilazole],1.03,1.08,1.03,0.986,0.258
"CCC12COCN1COC2 [5-Ethyl-1-aza-3,7-dioxabicyclo[3.3.0]octane]",–,0.93,1.08,1.1,1.35
"O=C([O-])C(F)(F)C(F)(F)C(F)(F)C(F)(F)C(F)(F)C(F)(F)C(F)(F)F.[NH4+] [PFOA, ammonium salt]",–,0.839,0.971,0.797,0.224
CCCCSP(=O)(SCCCC)SCCCC [Tribufos],1.14,0.609,0.976,0.82,0.728
"COc1cc(-c2ccc(N)c(OC)c2)ccc1N.Cl.Cl [3,3'-Dimethoxybenzidine dihydrochloride]",–,0.847,0.823,0.799,0.158
CCOC(=O)COc1cc(-c2nn(C)c(OC(F)F)c2Cl)c(F)cc1Cl [Pyraflufen-ethyl],0.786,0.651,0.92,0.846,1.17
"Nc1ccc(Cl)cc1N [4-Chloro-1,2-diaminobenzene]",–,1.05,0.965,0.612,0.0486
COCCOCCO [Diethylene glycol monomethyl ether],–,1.01,0.991,1.01,1.32
COP(=S)(OC)SCN1C(=O)c2ccccc2C1=O [Phosmet],–,0.82,0.838,0.713,0.82
Cc1[nH]c(=O)n(C(C)(C)C)c(=O)c1Cl [Terbacil],0.884,0.706,0.903,0.738,1.53
C[N+]1(C)CCCCC1.[Cl-] [Mepiquat chloride],1.1,1.08,1.06,1.02,1.31
CS(=O)(=O)c1ccc(C(=O)C2C(=O)CCCC2=O)c([N+](=O)[O-])c1 [Mesotrione],0.834,0.808,0.956,1.03,1.39
CCC(C)Nc1c([N+](=O)[O-])cc(C(C)(C)C)cc1[N+](=O)[O-] (stereo not drawn) [Butralin],0.921,1.06,0.989,1.04,1.94
Cc1cnc(C2=NC(=O)C(C)(C(C)C)N2)c(C(=O)O)c1 (stereo not drawn) [Imazapic],1.11,1.17,1.18,1.14,1.72
CN(C)c1ccc(C(=O)c2ccc(N(C)C)cc2)cc1 [Michler's ketone],–,1.09,1.03,0.702,0.267
COCc1cnc(C2=NC(C)(C(C)C)C(=O)N2)c(C(=O)O)c1 (stereo not drawn) [Imazamox],0.649,0.799,0.965,0.977,2.3
CSC1=N[C@@](C)(c2ccccc2)C(=O)N1Nc1ccccc1 [Fenamidone],0.641,0.774,0.785,0.525,0.165
C#CCN1C(=O)COc2cc(F)c(N3C(=O)C4=C(CCCC4)C3=O)cc21 [Flumioxazin],1.13,1.14,0.954,1.11,0.949
CC(C)=CC1C(C(=O)OCc2coc(Cc3ccccc3)c2)C1(C)C (stereo not drawn) [Resmethrin],1.12,1.04,0.974,1.01,0.166
[Na+].[O-][Cl+][O-] [Sodium chlorite],–,1.07,0.996,1.06,1.34
O=C(N[C@H](c1ccccc1)[C@@H]1CN2CCC1CC2)c1c(Cl)ccc(C(F)(F)F)c1Cl,–,0.771,0.687,0.344,0.143
O=C(O)COc1nc(Cl)c(Cl)cc1Cl [Triclopyr],0.99,0.979,0.95,1.02,1.84

Compound,Renilla luciferase signal (concentration: 0.01 uM),Renilla luciferase signal (concentration: 0.1 uM),Renilla luciferase signal (concentration: 1 uM),Renilla luciferase signal (concentration: 10 uM),Renilla luciferase signal (concentration: 100 uM)
Cc1ccc([N+](=O)[O-])cc1N [2-Methyl-5-nitroaniline],–,1.11,1.21,1.15,0.978
COc1nn(CSP(=S)(OC)OC)c(=O)s1 [Methidathion],0.805,0.65,0.845,0.715,0.562
CCOC(=O)C(Cl)Cc1cc(-n2nc(C)n(C(F)F)c2=O)c(F)cc1Cl (stereo not drawn) [Carfentrazone-ethyl],0.995,1.11,0.895,0.956,1.9
Cc1ccn2nc(S(=O)(=O)Nc3c(F)cccc3F)nc2n1 [Flumetsulam],0.963,1.07,0.959,1.07,1.67
Cc1ccc(/N=C/N(C)/C=N/c2ccc(C)cc2C)c(C)c1 [Amitraz],1.29,1.17,1.06,1.21,0.0374
ClC(Cl)c1ccccc1 [Benzal chloride],–,1.11,0.929,1.12,1.15
O=C(O)c1c(Cl)ccc2cc(Cl)cnc12 [Quinclorac],1.12,1.11,0.984,1.04,1.88
Oc1cc(Cl)ccc1Oc1ccc(Cl)cc1Cl [Triclosan],0.941,0.922,0.956,0.911,0.083
CO/N=C(/C1=NOCCO1)c1ccccc1Oc1ncnc(Oc2ccccc2Cl)c1F [Fluoxastrobin],0.875,0.941,1.05,0.383,1.63
C[n+]1ccc(-c2cc[n+](C)cc2)cc1 [Paraquat],0.802,0.782,0.9,0.995,2.18
CC(C)N(C(=O)SCC(Cl)=C(Cl)Cl)C(C)C [Tri-allate],1.05,1.11,1.06,1.06,1.76
CCCCC(CC)COC(=O)c1ccc(C(=O)OCC(CC)CCCC)cc1 (stereo not drawn) [Bis(2-ethylhexyl) terephthalate],–,0.974,1.13,1.09,1.28
"c1nc[nH]n1 [1H-1,2,4-Triazole]",–,0.873,0.956,0.885,1.12
CC(C)(C)c1ccccc1O [2-tert-Butylphenol],–,0.823,0.913,0.724,0.378
CSC(=O)c1c(C(F)F)nc(C(F)(F)F)c(C(=O)SC)c1CC(C)C [Dithiopyr],0.664,0.813,0.927,0.835,1.14
CCC[CH2][Sn]([Cl])([CH2]CCC)[CH2]CCC [Tributyltin chloride],–,0.598,0.574,0.235,0.0217
Clc1ccc(C(Cl)(Cl)Cl)cc1 [4-Chlorobenzotrichloride],–,0.548,0.799,0.652,0.663
CCSC(=O)N(CC)C1CCCCC1 [Cycloate],0.797,0.996,0.924,1.01,1.15
O=C(Nc1ccccc1)c1ccccc1I [Benodanil],–,0.942,0.924,0.913,0.739
c1cc2ccc3cccc4ccc(c1)c2c34 [Pyrene],–,0.967,0.928,1.05,0.889
"Clc1cccc(Cl)c1Cl [1,2,3-Trichlorobenzene]",–,1.21,0.959,1.18,1.43
N#CN [Cyanamide],0.837,0.715,0.775,0.84,1.25

Compound,Renilla luciferase signal (concentration: 0.01 uM),Renilla luciferase signal (concentration: 0.1 uM),Renilla luciferase signal (concentration: 1 uM),Renilla luciferase signal (concentration: 10 uM),Renilla luciferase signal (concentration: 100 uM)
CCOP(=O)(OCC)Oc1nc(Cl)c(Cl)cc1Cl [Chlorpyrifos oxon],0.952,1.24,1.07,0.919,0.0737
O=[N+]([O-])c1ccccc1 [Nitrobenzene],–,0.931,0.977,0.817,0.932
Cc1ccc(N)cc1 [4-Methylaniline],–,0.71,0.873,0.684,0.856
COc1ccc(-c2ccccc2)cc1NNC(=O)OC(C)C [Bifenazate],1.24,1.21,1.11,1.06,0.851
OCCOc1ccccc1 [2-Phenoxyethanol],0.629,0.856,0.906,0.983,1.74
"Cc1cccc(N)c1N [2,3-Diaminotoluene]",–,0.728,0.75,0.772,0.198
NC1=NC(O)C2C3OC4(O)OC(C(O)C2(N1)C4O)C3(O)CO (stereo not drawn) [Tetrodotoxin (TTX)],1.02,0.976,0.904,1.03,2.57
Nc1nc(N)nc(NC2CC2)n1 [Cyromazine],1.1,0.889,0.95,1.05,1.86
Cc1nc(N(C)C)nc(OC(=O)N(C)C)c1C [Pirimicarb],1.09,1.09,1.1,1.21,2.4
CC(C)(C)C(=O)C(Oc1ccc(Cl)cc1)n1cncn1 (stereo not drawn) [Triadimefon],1.42,0.867,0.961,1.05,0.777
CCC(C)(NC(=O)c1cc(Cl)c(C)c(Cl)c1)C(=O)CCl (stereo not drawn) [Zoxamide],1.25,1.05,0.961,0.117,0.0244
Fc1ccc(Oc2ccnc3cc(Cl)cc(Cl)c23)cc1 [Quinoxyfen],0.918,0.865,0.93,1.03,0.994
O=C(NC(=O)c1c(F)cccc1F)Nc1cc(Cl)c(OC(F)(F)C(F)F)c(Cl)c1 [Hexaflumuron],–,0.601,0.604,0.441,0.493
"Cc1ccc(N=C=O)cc1N=C=O [Toluene-2,4-diisocyanate]",–,0.891,0.94,1.08,0.677
OCCCBr [3-Bromo-1-propanol],–,0.865,0.896,0.988,0.976
CSC(C)(C)C=NO [Aldicarb oxime],–,1.13,1.06,1.24,1.09
CS/C(C)=N/OC(=O)N(C)SN(C)C(=O)O/N=C(\C)SC [Thiodicarb],1,0.646,0.895,0.91,0.0128
"Cc1ccc(N)cc1N [2,4-Diaminotoluene]",–,1.12,1.22,1.09,1.45
CCCOC/C(=N\c1ccc(Cl)cc1C(F)(F)F)n1ccnc1 [Triflumizole],0.984,0.937,0.992,0.929,1.45
CC1=NNC(=O)N(/N=C/c2cccnc2)C1 [Pymetrozine],0.89,0.911,0.966,0.97,1.45
CNC(=O)N(C)c1nnc(C(C)(C)C)s1 [Tebuthiuron],1.19,0.795,1.02,0.738,1.26
